# Calls of active or inactive are those of the source.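 Rule for the calls: active = potency half-maximal inhibitory concentration below 100 µM; inconclusive = dose-dependent response but potency above 100 µM; inactive = the rest.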
# Target: Lysine-specific demethylase 4E (Homo sapiens) (UniProt B2RXH2)
# Assay: AlphaScreen Assay for Inhibitors of Human Jumonji Domain Containing 2E (JMJD2E)
# Conditions: recombinant JMJD2E, H3K9me3 peptide demethylation
# Text: The fine interplay among methylation states of several lysine residues on the tails of histone proteins is a major determinant of the transcriptional state of the associated DNA coding regions and is commonly referred to as the histone code. Histone lysine demethylases catalyze the removal of methyl groups from methylated lysine sidechains on histones H3 and H4, thus antagonizing the reactions catalyzed by histone lysine methyltransferases. […] In search for novel inhibitors of JMJD2E demethylase, a member of the largest set of histone demethylases belonging to the Fe(II) and 2-oxoglutarate oxygenase (2OG) superfamily, we performed a quantitative high-throughput screen (Inglese 2006). See AID 2147 for details on the primary screen. The assay here is a secondary AlphaScreen screen used to validate follow-up compounds. References: Inglese, J., Auld, D., Jadhav, A., Johnson, R., Simeonov, A., Yasgar, A., Zheng, W. and Austin, C. […]
# Assay Buffer: 50 mM HEPES pH7.5, 0.01% Tween-20, 0.1% BSA (Cohn Fraction V; Sigma A7030) Peptide: biotin-[…](me3/2)STGGKA Antibody: Abcam Ab1220, Anti-H3K9Me2 Final concentration of components in enzyme reaction: JMJD2E 5 nM, Peptide 30 nM, […] L-Ascorbic Acid, […], DMSO 0.1% Alphascreen beads made up in the dark in assay buffer and pre-incubated for 1 hour in the dark. […] Read plate on BMG Labtech Pherastar FS
# Sequence of Lysine-specific demethylase 4E (Homo sapiens) (B2RXH2 1-337 limits assumed): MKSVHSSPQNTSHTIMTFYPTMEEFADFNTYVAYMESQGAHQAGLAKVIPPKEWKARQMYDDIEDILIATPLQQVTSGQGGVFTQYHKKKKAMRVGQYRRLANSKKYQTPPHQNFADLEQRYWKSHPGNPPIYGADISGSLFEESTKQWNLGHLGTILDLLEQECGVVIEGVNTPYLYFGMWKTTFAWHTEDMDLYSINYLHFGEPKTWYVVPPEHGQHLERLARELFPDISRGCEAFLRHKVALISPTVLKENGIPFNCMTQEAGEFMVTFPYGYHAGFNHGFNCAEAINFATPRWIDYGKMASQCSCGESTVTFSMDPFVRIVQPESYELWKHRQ
row,SMILES,Potency
1,O=S(=O)(Nc1ccc(O)c2ncccc12)c1ccccc1F,435 nM (active)
2,Oc1ccc(CNc2cccc(F)c2)c2cccnc12,1490 nM (active)

# From PubChem BioAssay AID2687 (National Center for Advancing Translational Sciences (NCATS), 2010)
